Source: PubChem
Compounds with a hit are over-represented: about 0.87% of the library has one in this group of screens.
WRN inhibitor: qHTS for Inhibitors of WRN Helicase; WRN helicase unwinding, fluorescent forked duplex, kinetic; Bifunctional 3'-5' exonuclease/ATP-dependent helicase WRN (Homo sapiens), Q14191; Potency, µM (top dose mostly 114 µM), actives largely listed as inhibitors; actives 0.46% (n = 360,000); also: nearly all actives have a fitted effect of over 55% in size
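Kinetic red-fluorescence monitoring (525/598 nm) tracks WRN helicase activity after 100 nM fluorophore-quencher forked duplex and 2 mM ATP are added to 20 nM enzyme pretreated 15 min at room temperature with compound.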
APE1 inh-1: qHTS Assay for Inhibitors of the Human Apurinic/apyrimidinic Endonuclease 1 (APE1); DNA repair nuclease/redox regulator APEX1 (Homo sapiens), P27695; recombinant APE1, TAMRA/BHQ-2 abasic DNA cleavage fluorescence; Potency, µM (titrated, usually from 65.8 µM), hits mostly inhibitors; actives 0.35% (n = 350,000); AID 2517, 2012; also: nearly all actives have a fitted effect of over 55% in size
Target sequence (P27695 whole entry, looked up): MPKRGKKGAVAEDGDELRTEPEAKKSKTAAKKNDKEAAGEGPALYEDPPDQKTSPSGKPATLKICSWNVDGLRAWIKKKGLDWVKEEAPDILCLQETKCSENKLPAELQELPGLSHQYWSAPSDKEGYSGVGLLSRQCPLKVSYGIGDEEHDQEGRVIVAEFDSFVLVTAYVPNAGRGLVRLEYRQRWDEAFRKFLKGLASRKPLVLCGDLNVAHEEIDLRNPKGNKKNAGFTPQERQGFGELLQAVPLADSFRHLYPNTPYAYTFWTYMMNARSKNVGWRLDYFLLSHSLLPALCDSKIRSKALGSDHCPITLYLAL
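Activity was derived from the fluorescence gain between first and third kinetic reads (60 s intervals, ex 525/em 598 nm) after 50 nM THF-abasic TAMRA/BHQ-2 duplex was added to 0.75 nM APE1 preincubated 15 min with compound.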
RECQ1 helicase: qHTS Assay for Inhibitors of RecQ-Like Dna Helicase 1 (RECQ1). RECQ1 DNA unwinding, red fluorescence kinetic read. Potency, µM (top dose mostly 57.3 µM), usual class: inhibitors. actives 0.54% (n = 240,000). AID 2549, 2010; also: nearly all actives have a fitted effect of over 30% in size
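50 nM RECQ1T1 preincubated 15 min with compound in Tris pH 8.0 buffer with MgCl2, DTT, Tween-20 and 2.5 ug/ml poly(dI-dC); started with 200 nM TAMRA/BHQ-2 forked duplex and 2 mM ATP. Unwinding read as fluorescence (525/598 nm), two reads 2 h apart.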
FEN1 inh: qHTS Assay for the Inhibitors of Human Flap endonuclease 1 (FEN1); AID 588795, 2011; Recombinant FEN1 flap cleavage, fluorescence, 15 min; Potency, µM (top dose mostly 114 µM), most hits filed as inhibitors; actives 0.35% (n = 390,000); also: nearly all actives have a fitted effect of over 65% in size
Target sequence (P39748 whole entry, looked up): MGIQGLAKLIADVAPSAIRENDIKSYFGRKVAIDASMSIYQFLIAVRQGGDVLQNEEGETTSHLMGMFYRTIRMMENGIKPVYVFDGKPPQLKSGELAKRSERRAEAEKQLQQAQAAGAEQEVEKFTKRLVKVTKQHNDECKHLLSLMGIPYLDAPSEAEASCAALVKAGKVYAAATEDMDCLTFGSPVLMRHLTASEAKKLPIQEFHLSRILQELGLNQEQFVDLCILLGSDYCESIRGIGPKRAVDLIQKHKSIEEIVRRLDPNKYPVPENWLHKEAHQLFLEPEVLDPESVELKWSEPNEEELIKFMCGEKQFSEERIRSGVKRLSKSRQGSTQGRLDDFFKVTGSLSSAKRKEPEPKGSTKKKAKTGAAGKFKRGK
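With each library titrated from low to high concentration, compounds met 10 nM FEN1 for 15 min at room temperature before 50 nM substrate was added; readings at 0 and 15 min fed four-parameter Hill curve fits.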
BLM inh: qHTS Assay for Inhibitors of Bloom's syndrome helicase (BLM) | AID 2528, 2010 | Potency, µM (top dose mostly 56.1 µM), hits mostly inhibitors | recombinant BLM DNA unwinding, fluorescence dequenching | RecQ-like DNA helicase BLM (Homo sapiens), P54132 | actives 0.2% (n = 350,000); also: nearly all actives have a fitted effect of over 35% in size
APE1 dye cs: Counterscreen for APE1 Inhibitors: Fluorescent Dye Displacement Assay; shares compounds with APE1 inh-1; actives 7% (n = 480); DNA fluorescent dye displacement counterscreen, fluorescence; Potency, µM (top dose mostly 28.5 µM), hits mostly inhibitors;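 also: loss of thiazole orange fluorescence as the dye is displaced from duplex DNA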
EndoIV counter: Counterscreen for APE1 Inhibitors: qHTS Assay for Inhibitors of Endonuclease IV. E. coli Endo IV, fluorogenic AP-site DNA cleavage. actives 4% (n = 560). Potency, µM (titrated, usually from 27.1 µM), hits mostly inhibitors. shares compounds with APE1 inh-1. AID 2565, 2010
APE1 inh-2: Confirmation qHTS Assay for Inhibitors of the Human Apurinic/apyrimidinic Endonuclease 1 (APE1). shares compounds with APE1 inh-1. purified APE1, fluorogenic abasic-site DNA cleavage. Potency, µM (titrated, usually from 57.1 µM), actives largely listed as inhibitors. actives 44% (n = 750). AID 2572, 2010; also: nearly all actives have a fitted effect of over 30% in size
APE1 FP: qHTS FP-Based Assay for Inhibitors of the Human Apurinic/apyrimidinic Endonuclease 1 (APE1) | AID 2573, 2010 | actives 7% (n = 480) | shares compounds with APE1 inh-1 | Potency, µM (top dose mostly 28.5 µM), hits mostly inhibitors | APE1 binding to TAMRA-labelled double-stranded DNA, fluorescence polarization displacement
Numbers stand for hits; . = inactive; ? = inconclusive; / = no result given; ! = repeats disagree. Calls follow the shape of the dose curve; as a rule, active = well fitted curve in the direction sought with a large enough effect; inconclusive = small, poorly fitted or top-dose-only effect, or another doubt; inactive = no such curve, though single readings can be large; an effect the other way counts as inactive or inconclusive.

SMILES	WRN inhibitor	APE1 inh-1	RECQ1 helicase	FEN1 inh	BLM inh	APE1 dye cs	EndoIV counter	APE1 inh-2	APE1 FP
CCOC(=O)c1ccc(CN(Cc2ccc(F)cc2)S(=O)(=O)c2cc(C(=O)Nc3cccc(C(F)(F)F)c3)ccc2F)cc1	/	/	/	.	.	/	/	/	/
CCOC(=O)CNC(=O)CSc1nnc(-c2ccco2)n1Cc1ccco1	.	32µM	.	.	.	?	.	.	.
O=C(C1=NN[C@@H]2C(=O)N(c3cccc(F)c3)C(=O)[C@H]12)C(c1ccccc1)c1ccccc1	.	.	.	.	.	/	/	/	/
O=C(CCC(=O)N1CC2CCCN2c2ccccc21)NCc1ccc(F)cc1 (centres undefined)	/	/	/	.	.	/	/	/	/
COCc1cc(O)c(O)c(O)c1-c1c(COC)cc(O)c(O)c1O	/	0.18µM	1µM	1.6µM	.	.	.	0.32µM	.
CCCCCCCCCCCCCCCCCCN(CCCCCCCCCCCCCCCCCC)c1ccc(/C=C/c2ccc(C=O)cc2)cc1	/	/	/	.	/	/	/	/	/
O=C(CSC1=Nc2ccccc2N=C(c2ccc(F)cc2)C1)Nc1cccc(C(F)(F)F)c1	/	/	/	?	.	/	/	/	/
Cc1cc2c3c(cccc3n1)C(=O)c1ccccc1-2	/	?	.	/	.	?	.	?	2.5µM
Cc1ccc(NC(=O)C(=O)NCC(c2cccnc2)N2CCN(Cc3ccccc3)CC2)cc1F (centres undefined)	/	/	/	.	.	/	/	/	/
COc1cc([N+](=O)[O-])cc(/C=N/NC(=O)CC#N)c1O	/	?	?	/	.	.	.	?	?
CCc1nnc(NS(=O)(=O)c2ccc(NC(=O)c3ccccc3)cc2)s1	.	.	.	.	.	/	/	/	/
[O][C@H]1[C@@H](O)[C@@H](CO)O[C@@H](O[C@@H]2[C@@H]3OC[C@H]2O[C@H](O[C@@H]2[C@@H](O)[C@H](C[C@@H]4[C@@H]5OC[C@H]4O[CH][C@@H]5O)O[C@H](CO)[C@@H]2OS(=O)(=O)O)[C@@H]3OS(=O)(=O)O)[C@@H]1O	/	10µM	4µM	/	?	.	.	7.1µM	.
CN1CCc2cc3c(c4c2[C@H]1[C@H](O)c1ccccc1-4)OCO3	.	?	.	40µM	.	4.5µM	8.9µM	11µM	13µM
COc1ccnc(Oc2ccccc2)c1C(N)=O	.	.	.	.	.	.	.	.	?
O=c1cc(-c2ccc(O)cc2)oc2c(O)c(O)c(O)c(O)c12	7.1µM	4.5µM	13µM	20µM	10µM	.	.	0.5µM	.
Cc1ccc2nc3c(cc(C(=O)NCc4ccco4)c(=N)n3C3CCCC3)c(=O)n2c1	/	.	/	/	.	/	/	/	/
CCOC(=O)C1=C(C)NC(=O)NC1c1ccco1 (centres undefined)	.	?	.	.	.	.	.	?	.
CS(=O)(=O)N1CCN(c2ccc([N+](=O)[O-])c(NCc3ccccc3)c2)CC1	.	.	.	.	.	/	/	/	/
O=C(c1ccc2nc(-c3ccco3)c(-c3ccco3)nc2c1)N1CCN(c2ncccn2)CC1	45µM	?	.	.	?	?	.	?	.
CC(=O)c1ccc(NC(=O)c2ccc3nc(-c4ccco4)c(-c4ccco4)nc3c2)cc1	25µM	?	8.9µM	50µM	16µM	8.9µM	?	4µM	.
Cc1cc2nc(-c3ccc(SCc4ccc(C(=O)O)cc4)nc3)[nH]c2cc1C	?	.	.	?	?	/	/	40µM	/
COc1ccc(-n2nc3c(=O)[nH][nH]c3cc2=O)cc1	?	?	.	?	.	/	/	?	/
CCc1nnc(NS(=O)(=O)c2ccc(NC(=S)NC(=O)c3ccccc3)cc2)s1	.	.	.	.	.	/	/	/	/
COc1ccc(C2=NC3(CCCCCC3)N(CC(=O)Nc3cccc(Cl)c3)C2=O)cc1	/	/	/	.	.	/	/	/	/
CCN(CC)CCCNC(=O)CSc1nc(-c2ccc(OC)cc2)cc(C(F)(F)F)n1	/	/	/	.	.	/	/	/	/
SMILES	WRN inhibitor	APE1 inh-1	RECQ1 helicase	FEN1 inh	BLM inh	APE1 dye cs	EndoIV counter	APE1 inh-2	APE1 FP
CCOc1cc(/C=C2\C(=O)N(c3ccc(C(N)=O)cc3)N=C2C)ccc1OC(=O)c1cccs1	?	28µM	.	.	.	?	.	.	.
O=c1c2ccccc2sn1-c1ccc(Cl)cc1	.	/	/	/	/	/	/	/	/
O=C(CC(Sc1ccc(Br)cc1)C(=O)O)c1ccc(Br)cc1 (centres undefined)	/	.	/	/	.	/	/	/	/
Fc1ccc(N2N=C(c3cccs3)CC2c2ccccc2)cc1 (centres undefined)	.	.	.	.	.	/	/	.	/
CC(=O)c1cccc(NC(=O)CCc2c(C)nc3c(-c4ccc(F)cc4)c(C)nn3c2C)c1	/	/	/	.	.	/	/	/	/
O=c1cc(-c2ccccc2)oc2cc(O)c(O)c(O)c12	?	5.6µM	28µM	35µM	16µM!	1µM	.	0.63µM	.
O=c1cc(-c2ccc(O)c(O)c2)oc2cc(O)c(C3OC(CO)C(O)C(O)C3O)c(O)c12 (centres undefined)	?	7.9µM	.	?	.	?	.	3.2µM	.
COC(=O)c1ccc(=O)c2nc3/c(=C/O)c(O)cc(=O)c3[nH]c12	?	?	?	40µM	18µM	?	?	?	.
Cn1c(=O)c2c(-c3ccccc3)n3c(c2n(C)c1=O)C(c1cccc([N+](=O)[O-])c1)Nc1ccccc1-3 (centres undefined)	/	/	/	.	.	/	/	/	/
Nc1nc(-c2ccco2)c(-c2ccco2)s1	.	.	.	.	?	/	/	/	/
CCCCCCN(C(=O)CCCCCN1C(=O)NC(c2ccccc2)C(C(=O)OCc2ccccc2)=C1C)C(C(=O)NCCCC)c1ccc(OCC(=O)OC)c(C(=O)OC)c1 (centres undefined)	/	.	.	/	.	/	/	/	/
O=C(c1cccc(C(=O)N2CCN(c3ncccn3)CC2)c1)N1CCN(c2ncccn2)CC1	.	.	.	.	.	/	/	/	/
O=C(CSc1cccc2cccnc12)N/N=C/c1cccc(O)c1	.	.	.	.	.	/	/	/	/
CN1CCc2c(sc(NC(=O)CSc3ccc(F)cc3)c2-c2nc3ccccc3s2)C1	/	/	/	.	.	/	/	/	/
